For assay [1], the system named is TRPC4 beta (transient receptor potential cation channel C4), mouse. Kind of assay: activators of mouse TRPC4 channel, confirmation, cell-based, Fluo4 calcium, HEK293 TRPC4beta/mu-opioid, duplicates, 10 µM (AID 2426;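 active = fluorescence ratio normalized to control raised more than 50% in primary screen plus both repeat runs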). The following applies: Fluo4 calcium fluorescence, at 10 µM; stronger effect = higher value.
Assay [2] deals with transient receptor potential cation channel C4 beta (TRPC4), mouse. As to the kind of experiment: activators of mouse TRPC4 channel, confirmation, cell-based, second round, Fluo4, HEK293 TRPC4beta/mu-opioid, 1 µM (AID 2461;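 active = primary screen active and over 50% activation in each of two duplicate runs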). As to conditions: Fluo4 calcium fluorescence, at 1 µM; stronger effect = higher value.
Assay [3] relates to TRPC4 (transient receptor potential cation channel C4 beta), mouse. As to the kind of experiment: positive allosteric modulators of mouse TRPC4, confirmation, cell-based, second round, Fluo-4, HEK293 TRPC4beta/mu-opioid, 1 µM (AID 2554;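 active = primary screen hit whose fluorescence ratio, in both repeats, exceeds the weak agonist control mean by 3 SD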). The following applies: DAMGO EC20, Fluo-4 calcium flux, at 1 µM; stronger effect = higher value. (Calcium assays in cells follow changes in intracellular calcium, usually with a dye or a luminescent sensor.)

Assay [4] concerns TRPC4 beta (transient receptor potential cation channel C4), mouse. Kind of assay: positive allosteric modulators of mouse TRPC4, confirmation, cell-based, Fluo-4, HEK293 TRPC4beta/mu-opioid (AID 2555;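 active = primary screen hit whose calcium fluorescence ratio, in both repeats, exceeds the weak agonist control mean by 3 SD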). The following applies: DAMGO EC20, Fluo-4 calcium flux, at 10 µM; stronger effect = higher value.
In assay [5] the target is Short transient receptor potential channel 4 (Mus musculus) (UniProt Q9QUQ5). As to the kind of experiment: inhibitors of mouse TRPC4 channel, confirmation, cell-based, Fluo4, HEK293 TRPC4beta/mu-opioid (AID 2636;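 active = calcium signal cut by more than 3 SD below the full-agonist control yet still positive, in both repeats and the earlier primary screen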). The following applies: DAMGO, Fluo4 calcium flux, at 10 µM; stronger effect = higher value.
For assay [6] the target is unchanged. Kind of assay: inhibitors of mouse TRPC4 channel, confirmation, cell-based, second round, Fluo4, HEK293 TRPC4beta/mu-opioid, 1 µM (AID 2637;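 active = calcium signal ratio cut to more than 3 SD under the fully stimulated control mean yet still positive, in both repeats and the primary screen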). As to conditions: Fluo4 calcium flux, DAMGO, at 1 µM; stronger effect = higher value.
Assay [7] shares this target. Kind of assay: mouse TRPC4 channel activators, dose response, cell-based, HEK293 TRPC4/mu-opioid, Fluo-4 calcium (AID 434937;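 active = primary screen activator hit with a dose response curve and TRPC4 channel activation at any tested dose; inactive = no activation, no dose response, or not a primary hit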).
The target is the same in assay [8]. As to the kind of experiment: TRPC4 positive allosteric modulators, dose response, cell-based, HEK293 TRPC4/mu-opioid, Fluo-4 calcium, EC20 DAMGO (AID 434941;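 active = earlier screen potentiator hit that boosts the TRPC4 ion channel at some dose, with a dose response; inactive = no potentiation, no dose response, or not a prior hit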;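 note: calcium entry triggered by an EC20 dose of DAMGO at the co-expressed mu-opioid receptor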).
The target is the same in assay [9]. As to the kind of experiment: mouse TRPC4 channel inhibitors, dose response, cell-based, HEK293 TRPC4/mu-opioid, Fluo-4 calcium (AID 434942;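 active = primary screen inhibitor hit that blocks the TRPC4 channel at some tested dose, yielding a dose curve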).
Assay [10] addresses Short transient receptor potential channel 6 (Mus musculus) (UniProt Q61143). Kind of assay: inhibition of mouse TRPC6 channel, confirmation, selectivity assay for TRPC4 inhibitor project, cell-based, HEK293, membrane potential dye, duplicate (AID 434948;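 active = active in primary screen and both duplicates, each dropping signal beyond three positive-control SD with fluorescence still positive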). As to conditions: HEK293 TRPC6, membrane potential dye fluorescence, at 10 µM, stimulated with maximal-effect acetylcholine; stronger effect = higher value.

For assay [11] the target is unchanged. As to the kind of experiment: activation of mouse TRPC6 channel, confirmation, selectivity assay for TRPC4 activator project, cell-based, HEK293, membrane potential dye, duplicate (AID 434950;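 active = membrane potential signal rise above negative control mean plus 3 SD in both duplicates, also active in the earlier TRPC4 screen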;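 for activation: 0% = buffer only wells and 100% = acetylcholine maximal-effect wells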). As to conditions: HEK293 TRPC6, membrane potential fluorescence, at 10 µM; stronger effect = higher value.
Assay [12] has the same target. Kind of assay: TRPC6 potentiation by TRPC4 potentiator hits, confirmation, selectivity assay for TRPC4 potentiator project, HEK293 cells, membrane potential dye, duplicate (AID 434952;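 active = compound raising the membrane signal above positive-control mean plus 3 SD in both repeats, and a primary screen hit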). The following applies: HEK293 TRPC6, membrane potential dye fluorescence, at 10 µM, maximal acetylcholine added after compound; stronger effect = higher value.
The target of assay [13] is Short transient receptor potential channel 4 (Mus musculus) (UniProt Q9QUQ5). Kind of assay: calcium flux activators in TRPC4/5HT1a cells, counter-screen for TRPC4 activator project, cell-based, second counter screen, HEK293 TRPC4/5HT1a, Fluo-4 (AID 434977;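 active = calcium signal rise above buffer-control mean plus 5 SD in both duplicates, and also a hit in the primary screen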). As to conditions: Fluo-4 calcium flux, at 10 µM; stronger effect = higher value.
Assay [14] is described as follows: calcium flux inhibitors in TRPC4/5HT1a cells, confirmation, counter-screen for TRPC4 inhibitor project, cell-based, second counter screen, HEK293 TRPC4/5HT1a, Fluo-4 (AID 434978;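 active = primary screen active whose calcium signal fell more than 3 SD beyond the full-serotonin control mean in both duplicate plates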;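 for outcome: serotonin given first at submaximal then at maximal dose after compound preincubation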). The following applies: Fluo-4 calcium flux, at 10 µM, serotonin added to trigger calcium flux; stronger effect = higher value.
In assay [15] the test system is TRPC4 (mouse), co-expressed with 5HT1a in HEK293. Kind of assay: calcium flux potentiators in TRPC4/5HT1a cells, confirmation, counter-screen for TRPC4 potentiator project, cell-based, second counter screen, HEK293 TRPC4/5HT1a, Fluo-4 (AID 434979). The following applies: Fluo-4 calcium flux, at 10 µM, serotonin added at its EC20 dose; stronger effect = higher value.
The nature of assay [16]: calcium flux activation in mu-opioid HEK293 cells, confirmation, counter-screen for TRPC4 activator project, cell-based, HEK293 mu-opioid receptor line (AID 449723;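 active = hit in primary screen, with calcium signal over 5 SD above buffer well mean in both duplicates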;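 note: counter screen cells carry the mu-opioid receptor alone and lack TRPC4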). As to conditions: Fluo-4 calcium fluorescence, at 10 µM; stronger effect = higher value.
Assay [17] can be described thus: calcium flux enhancement in mu-opioid HEK293 cells, confirmation, counter-screen for TRPC4 allosteric potentiator project, cell-based, HEK293 mu-opioid receptor line (AID 449724;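 active = calcium signal rise more than 3 SD above the low-dose agonist control mean, in both duplicate plates and the primary screen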;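 note: HEK293 cells carrying mu-opioid receptor only with no TRPC4 channel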). As to conditions: Fluo-4 calcium flux, at 10 µM, compound added before EC20 DAMGO stimulus; stronger effect = higher value.

Each structure is given as a SMILES string. For part of these data: Potency and affinity values are given separately. Calls of active or inactive are those of the source.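 Rule for the calls, unless noted: active = signal rise over 3 SD above mean of control wells given weak agonist, in both repeats and first screen; inactive = the rest.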

A word on the inhibition: it is the change of the read-out against control, counted positive when it falls.

Chain of Short transient receptor potential channel 6 (Mus musculus) (Q61143 whole entry, looked up): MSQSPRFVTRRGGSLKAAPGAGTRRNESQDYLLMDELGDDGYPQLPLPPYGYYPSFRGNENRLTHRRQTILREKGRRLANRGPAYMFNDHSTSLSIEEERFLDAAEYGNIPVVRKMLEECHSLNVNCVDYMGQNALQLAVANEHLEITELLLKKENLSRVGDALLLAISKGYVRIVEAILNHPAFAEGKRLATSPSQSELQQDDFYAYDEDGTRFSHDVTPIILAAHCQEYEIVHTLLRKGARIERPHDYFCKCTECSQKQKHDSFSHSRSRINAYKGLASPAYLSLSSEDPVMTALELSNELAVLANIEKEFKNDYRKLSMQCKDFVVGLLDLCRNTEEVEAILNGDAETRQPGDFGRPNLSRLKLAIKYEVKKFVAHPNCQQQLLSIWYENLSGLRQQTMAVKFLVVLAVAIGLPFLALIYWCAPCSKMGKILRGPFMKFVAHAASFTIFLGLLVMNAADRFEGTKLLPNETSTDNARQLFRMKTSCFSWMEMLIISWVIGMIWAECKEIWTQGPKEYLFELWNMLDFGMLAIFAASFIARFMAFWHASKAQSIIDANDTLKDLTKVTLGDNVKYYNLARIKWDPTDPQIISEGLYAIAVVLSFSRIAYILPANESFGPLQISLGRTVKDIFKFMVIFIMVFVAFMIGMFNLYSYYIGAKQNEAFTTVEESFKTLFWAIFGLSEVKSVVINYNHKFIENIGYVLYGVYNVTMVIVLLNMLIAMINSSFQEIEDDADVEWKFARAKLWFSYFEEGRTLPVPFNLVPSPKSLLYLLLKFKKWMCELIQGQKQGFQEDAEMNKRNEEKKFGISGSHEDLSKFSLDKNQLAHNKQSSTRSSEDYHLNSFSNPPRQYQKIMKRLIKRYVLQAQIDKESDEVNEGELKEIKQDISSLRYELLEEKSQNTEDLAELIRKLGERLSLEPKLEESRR
Chain of Short transient receptor potential channel 4 (Mus musculus) (Q9QUQ5 whole entry, looked up): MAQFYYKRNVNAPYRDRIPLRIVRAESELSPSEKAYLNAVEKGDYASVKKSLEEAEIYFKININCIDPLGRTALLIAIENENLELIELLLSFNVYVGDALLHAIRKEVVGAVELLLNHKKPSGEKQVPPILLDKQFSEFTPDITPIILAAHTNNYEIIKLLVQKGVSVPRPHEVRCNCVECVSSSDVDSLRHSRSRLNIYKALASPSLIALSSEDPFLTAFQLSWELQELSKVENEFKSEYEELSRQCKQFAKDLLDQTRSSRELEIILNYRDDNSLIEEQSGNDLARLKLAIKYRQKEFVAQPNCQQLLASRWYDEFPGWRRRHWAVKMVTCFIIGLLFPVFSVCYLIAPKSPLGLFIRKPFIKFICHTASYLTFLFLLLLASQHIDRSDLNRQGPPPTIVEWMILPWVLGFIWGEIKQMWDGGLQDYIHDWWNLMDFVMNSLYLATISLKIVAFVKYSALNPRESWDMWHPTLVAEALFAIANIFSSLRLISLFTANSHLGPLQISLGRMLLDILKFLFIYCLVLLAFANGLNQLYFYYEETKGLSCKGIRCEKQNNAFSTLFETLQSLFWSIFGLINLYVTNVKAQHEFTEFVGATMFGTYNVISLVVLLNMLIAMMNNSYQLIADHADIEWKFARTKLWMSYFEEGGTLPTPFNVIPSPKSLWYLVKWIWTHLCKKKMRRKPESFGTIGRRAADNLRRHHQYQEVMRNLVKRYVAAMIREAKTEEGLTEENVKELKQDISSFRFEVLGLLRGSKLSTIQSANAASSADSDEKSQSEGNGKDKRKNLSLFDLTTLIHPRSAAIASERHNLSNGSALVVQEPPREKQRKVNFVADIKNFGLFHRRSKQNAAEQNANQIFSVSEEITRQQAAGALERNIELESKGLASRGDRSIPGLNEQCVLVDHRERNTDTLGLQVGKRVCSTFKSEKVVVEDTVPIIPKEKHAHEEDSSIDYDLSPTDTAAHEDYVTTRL

Consider `CSCC[C@H](NC(=O)N1CCn2c1nc1ccccc12)C(=O)NCc1ccc(F)cc1`, for which the outcome in assay [1], in assay [2], in assay [3], in assay [5], in [6] and in [7] was inactive. In addition, the result in [8], in assay [9], in assay [10], in [11], in assay [12] and in [13] was inactive. Besides, the outcome in [14], in [15], in assay [16] and in [17] was inactive. Besides, the potentiation in [4] was 27% (active).
Turning to `c1ccc(Cn2nnc3cnccc32)cc1`, the result in assay [1], in [2], in assay [3], in assay [4], in [6] and in assay [7] was inactive. The result in assay [8], in assay [9], in [10], in assay [11], in assay [12] and in assay [13] was inactive. Besides, the outcome in [14], in assay [15], in assay [16] and in assay [17] was inactive. In addition, in assay [5], the inhibition is 65% (active).
Regarding `O=C(NCc1ccccc1Cl)/C(=C\c1cccnc1)NC(=O)c1ccccc1`, the result in assay [1], in [2], in [3], in assay [4], in [5] and in [6] was inactive. The outcome in [7], in assay [8], in assay [9], in assay [10], in assay [11] and in assay [12] was inactive. In addition, the outcome in [13], in assay [14], in assay [15], in assay [16] and in [17] was inactive.
With `CCNC(=S)N/N=C/c1cc(C)n(-c2ccc(Cl)cc2)c1C`, the result in assay [1], in assay [2], in assay [3], in assay [5], in assay [6] and in assay [7] was inactive. In addition, the result in assay [8], in [9], in [10], in assay [11], in assay [12] and in assay [13] was inactive. In addition, the result in [14], in assay [16] and in assay [17] was inactive. For the same compound, the potentiation in [4] was 19% (active); in assay [15] it was 17.3% (active).
Regarding `COC(=O)c1ccccc1N=Nc1c(C)[nH][nH]c1=O`, the outcome in [1], in assay [2], in assay [3], in assay [5], in assay [6] and in assay [7] was inactive. The result in assay [8], in assay [9], in assay [10], in assay [11], in assay [12] and in [13] was inactive. The outcome in assay [14], in assay [16] and in assay [17] was inactive. The potentiation is 73% (active) in assay [4] and 14.7% (active) in assay [15].
Consider `CN1CCN(CC#CCn2c3ccccc3c3ccccc32)CC1`, for which the outcome in assay [1], in assay [2], in [5], in [6], in assay [7] and in assay [8] was inactive. The result in assay [9], in [10], in assay [11], in assay [12], in [13] and in assay [14] was inactive. For the same compound, the outcome in assay [16] and in assay [17] was inactive. Moreover, the results for the potentiation in [3], in assay [4] and in assay [15] were 10% (active), 12% (active) and 38.7% (active), respectively.
As to `Cc1cccc(C)c1NC(=O)NCCCN1CCN(c2ccccc2)CC1`, the result in assay [1], in assay [2], in assay [3], in [4], in assay [5] and in [6] was inactive. Besides, the outcome in assay [7], in assay [8], in assay [9], in [10], in assay [11] and in assay [12] was inactive. The result in assay [13], in assay [14], in assay [15], in [16] and in [17] was inactive.
Turning to `Cc1cc(NC(=O)CSCC(=O)Nc2ccc(Cl)c(C(F)(F)F)c2)no1`, the outcome in assay [1], in assay [2], in assay [3], in assay [4], in assay [6] and in assay [7] was inactive. Further, the result in [8], in assay [9], in assay [10], in [11], in assay [12] and in assay [13] was inactive. For the same compound, the result in [15], in assay [16] and in assay [17] was inactive. In addition, the inhibition is 71% (active) in [5] and 35.2% (active) in [14].
As for `c1ccc(Nc2ncnc3sc4c(c23)CCC4)cc1`, the outcome in [1], in [2], in assay [3], in [4], in assay [5] and in [6] was inactive. Moreover, the result in [7], in assay [8], in [9], in assay [10], in [12] and in [13] was inactive. For the same compound, the result in [14], in assay [15], in assay [16] and in [17] was inactive. For the same compound, the activation in [11] is 30% (active).

These data come from PubChem BioAssay.
